In PubChem BioAssay (EPA / NIEHS) one finds outcome and AC50 data, which are given here for 9 molecules.

Assay [1] addresses Myc proto-oncogene protein (Homo sapiens) (UniProt P01106). Description: ATG_Myc_CIS: Attagene CIS-FACTORIAL HepG2 Assay for human Myelocytomatosis (Myc) Proto-Oncogene Transcription Factor (AID 2282990). The conditions noted are these: HepG2, Attagene cis-reporter transcription factor activity; actives raise or lower the signal. An outline of the steps:
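DMSO-normalised, bidirectionally fitted reporter mRNA signal. HepG2 cells transfected with cis reporter constructs, treated 24 h; transcripts detected by RT-PCR, 6-FAM primer extension and CE.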

Assay [2] can be described thus: ATG_NF_kB_CIS: Attagene CIS-FACTORIAL HepG2 Assay for human Nuclear Factor Kappa B (NF-kB) (AID 2282991). The conditions noted are these: HepG2 Attagene cis-factorial NF-kB reporter mRNA; actives raise or lower the signal. An outline of the steps:
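HepG2 cells transiently transfected with multiplexed cis-element reporter units measuring endogenous transcription factor activity; reporter mRNA read 24 h after dosing by RT-PCR, fluorescent labelling, HpaI digestion and capillary electrophoresis. Bidirectional fit against DMSO baseline.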

The nature of assay [3]: ATG_NRF2_ARE_CIS: Attagene CIS-FACTORIAL HepG2 Assay for human Nuclear Factor Erythroid 2 Related Factor 2 (NFR2) response to Antioxidant Response Elements (ARE) (AID 2282992). The conditions noted are these: HepG2 Attagene ARE/NRF2 reporter, transcription factor activity; actives raise or lower the signal. An outline of the steps:
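Using transiently transfected HepG2 cells exposed for 24 h, reporter mRNA levels were determined by RT-PCR with fluorescent primer extension and capillary electrophoresis, analysed for gain or loss of signal against DMSO.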

Assay [4] can be described thus: ATG_Oct_MLP_CIS: Attagene CIS-FACTORIAL HepG2 Assay for human Octamer-Binding Transcription Factor (Oct) (AID 2282993). The conditions noted are these: HepG2 Attagene cis-factorial Oct reporter, mRNA; actives raise or lower the signal. In a few lines: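 Transient MRTU transfection of HepG2 → 24 h compound treatment → RNA isolation, reverse transcription, PCR → 6-FAM primer extension, HpaI digest → capillary electrophoresis. Activity fitted both directions against DMSO.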

Assay [5] addresses Cellular tumor antigen p53 (Homo sapiens) (UniProt P04637). Put plainly: ATG_p53_CIS: Attagene CIS-FACTORIAL HepG2 Assay for human p53 Transcription Factor (AID 2282994). The settings on record: HepG2 p53 cis-element reporter, Attagene mRNA; actives raise or lower the signal. In a few lines:
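In HepG2 cells, reporter transcription units under cis-regulatory promoters were transiently introduced. Following 24 h treatment, RNA was processed to labelled, digested cDNA fragments read by capillary electrophoresis; fitting was bidirectional versus DMSO.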

A short description of assay [6]: BSK_3C_TissueFactor: BioMAP Diversity Plus: 3C Assay for Tissue Factor Biomarker Activity (AID 2282997). The settings on record: BioMAP 3C HUVEC, tissue factor biomarker readout; actives raise or lower the signal. In a few lines:
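Readout: Tissue Factor ELISA. Cells: human primary umbilical vein endothelium. Time: 24 h after dosing. Analysis: bidirectional fit, DMSO baseline.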

A short description of assay [7]: BSK_3C_uPAR: BioMAP Diversity Plus: 3C Assay for Urokinase-type plasminogen activator receptor (uPAR) Biomarker Activity (AID 2282998). The conditions noted are these: BioMAP 3C HUVEC, uPAR biomarker ELISA; actives raise or lower the signal. In a few lines: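 ELISA readout of uPAR on human vascular endothelium (umbilical vein primary cells), taken 24 h after chemical dosing. Increases and decreases are both fitted relative to DMSO vehicle.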

Assay [8] in a line: BSK_3C_VCAM1: BioMAP Diversity Plus: 3C Assay for Vascular cell adhesion molecule 1 (VCAM1) Biomarker Activity (AID 2282999). The conditions noted are these: BioMAP 3C HUVEC, VCAM1 ELISA, cytokine-stimulated; actives raise or lower the signal. An outline of the steps:
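Vascular primary endothelium (human umbilical vein) was exposed to chemicals and assayed 24 h later. VCAM-1 levels came from ELISA, with DMSO serving as baseline for bidirectional fitting.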
For orientation: An ELISA detects its analyte on a solid surface through an enzyme-linked reagent.

Assay [9] can be described thus: BSK_4H_Eotaxin3: BioMAP Diversity Plus: 4H Assay for Eotaxin 3 Biomarker Activity (AID 2283000).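 Also: CCL26 protein level quantified by ELISA in parallel with SRB cytotoxicity check.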 The conditions noted are these: primary human endothelial cells (HUVEC); actives raise or lower the signal. In a few lines: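 HUVEC, 24 h post-dose, ELISA for Eotaxin-3/CCL26. Gain or loss of signal fitted bidirectionally vs DMSO baseline.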
Read-out in assay [10]: Intercellular Adhesion Molecule 1 (ICAM1), ICAM1 (gene 3383)
Put plainly: BSK_3C_ICAM1: BioMAP Diversity Plus: 3C Assay for Intercellular Adhesion Molecule 1 (ICAM1) Biomarker Activity (AID 2283003). The conditions noted are these: primary human endothelial cells (HUVEC); actives raise or lower the signal. An outline of the steps:
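ELISA readout of ICAM1 in human umbilical vein endothelial cells in the 3C system, taken 24 h post-dose. Gain or loss of signal versus DMSO was fitted in both directions, with SRB total-protein staining run in parallel.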

Assay [11] is described as follows: BSK_3C_Proliferation: Cell Proliferation Assessment in the BioMAP Diversity Plus: 3C Assay (AID 2283006). The settings on record: primary human endothelial cells (HUVEC). In a few lines: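 Proliferation as total protein: sulforhodamine B (0.1%) stain of TCA-fixed subconfluent human umbilical vein endothelial cells, absorbance 560 nm, 48 h after dosing. Activity fitted in both directions against DMSO baseline.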

Assay [12] has as its target Nuclear receptor subfamily 1 group I member 2 (Homo sapiens) (UniProt O75469). Put plainly: ATG_PXR_TRANS: Attagene TRANS-FACTORIAL HepG2 Assay for human Pregnane X Receptor (PXR) (AID 2283008; active = hit-call score of the fitted dose curve at least 0.9, where 1 is the maximum). In a few lines:
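Multiplexed TRANS reporter panel in HepG2; this component tracks PXR-Gal4-driven reporter mRNA after 24 h dosing, measured by RT-PCR with capillary electrophoresis fluorescence, fitted against DMSO.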

In assay [13] the target is human Peroxisome Proliferator-activated Receptor alpha (PPARa), PPARA (gene 5465) (UniProt Q07869). Put plainly: ATG_PPARa_TRANS: Attagene TRANS-FACTORIAL HepG2 Assay for human Peroxisome Proliferator-activated Receptor alpha (PPARa) (AID 2283001; active = hit-call score of the fitted dose curve at least 0.9, where 1 is the maximum). In a few lines: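 Cells (HepG2) are transfected with multiple reporter transcription units, exposed to chemical for 24 h, then total RNA is reverse-transcribed and amplified. Labelled products are quantified by capillary electrophoresis; induction is referenced to DMSO.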
Chain of human Peroxisome Proliferator-activated Receptor alpha (PPARa), PPARA (gene 5465) (Q07869 whole entry, looked up): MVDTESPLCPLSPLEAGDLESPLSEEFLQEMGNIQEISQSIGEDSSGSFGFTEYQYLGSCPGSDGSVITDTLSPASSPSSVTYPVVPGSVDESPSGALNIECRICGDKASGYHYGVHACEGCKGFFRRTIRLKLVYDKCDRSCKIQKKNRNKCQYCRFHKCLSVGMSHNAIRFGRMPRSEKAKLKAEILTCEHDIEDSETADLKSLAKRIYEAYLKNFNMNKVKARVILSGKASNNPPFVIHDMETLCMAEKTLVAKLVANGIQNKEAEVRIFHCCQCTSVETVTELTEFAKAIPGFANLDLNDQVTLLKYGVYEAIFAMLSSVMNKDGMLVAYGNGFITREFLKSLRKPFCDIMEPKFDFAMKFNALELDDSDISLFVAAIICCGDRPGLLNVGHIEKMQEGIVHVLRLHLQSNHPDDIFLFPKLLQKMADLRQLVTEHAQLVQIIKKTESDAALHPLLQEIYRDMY

The target of assay [14] is Peroxisome proliferator-activated receptor gamma (Homo sapiens) (UniProt P37231). Description: ATG_PPARg_TRANS: Attagene TRANS-FACTORIAL HepG2 Assay for human Peroxisome Proliferator-activated Receptor-gamma (PPARg) (AID 2283007; active = hit-call score of the fitted dose curve at least 0.9, where 1 is the maximum). In a few lines: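 HepG2 cells transiently transfected with multiplexed GAL4-UAS reporter units and exogenous chimeric NR-Gal4 proteins; reporter mRNA quantified after 24 h compound exposure by RT-PCR, fluorescent labelling, HpaI digestion and capillary electrophoresis; gain-of-signal fitted versus DMSO baseline.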
Chain of Peroxisome proliferator-activated receptor gamma (Homo sapiens) (P37231 whole entry, looked up, the tested form may be a part): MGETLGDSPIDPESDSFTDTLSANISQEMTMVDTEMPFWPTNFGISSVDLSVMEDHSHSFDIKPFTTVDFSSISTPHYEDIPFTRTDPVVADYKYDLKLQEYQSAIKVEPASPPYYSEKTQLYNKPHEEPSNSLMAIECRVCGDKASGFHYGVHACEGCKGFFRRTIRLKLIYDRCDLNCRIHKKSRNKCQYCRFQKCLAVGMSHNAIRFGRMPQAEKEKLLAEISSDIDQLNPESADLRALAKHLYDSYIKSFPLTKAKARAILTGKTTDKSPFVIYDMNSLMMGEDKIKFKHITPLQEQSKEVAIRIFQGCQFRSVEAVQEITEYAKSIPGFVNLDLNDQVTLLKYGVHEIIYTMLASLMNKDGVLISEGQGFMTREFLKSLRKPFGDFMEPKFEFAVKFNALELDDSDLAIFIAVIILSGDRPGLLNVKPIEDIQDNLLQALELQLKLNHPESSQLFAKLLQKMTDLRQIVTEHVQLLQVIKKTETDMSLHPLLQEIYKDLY

In assay [15] the target is Retinoic acid receptor RXR-alpha (Homo sapiens) (UniProt P19793). Description: ATG_RXRa_TRANS: Attagene TRANS-FACTORIAL HepG2 Assay for human Retinoid X Receptor alpha (RXRa) (AID 2283012; active = hit-call score of the fitted dose curve at least 0.9, where 1 is the maximum). In a few lines:
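TRANS format reporting activity of exogenous RXRa-Gal4 chimera in transiently transfected HepG2, 24 h exposure. Reporter transcripts quantified by RT-PCR with capillary electrophoresis, with gain of signal scored relative to DMSO.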

Assay [16] concerns the target human RAR-related Orphan Receptor gamma (RORg), RORC (gene 6097) (UniProt P51449). Put plainly: ATG_RORg_TRANS: Attagene TRANS-FACTORIAL HepG2 Assay for human RAR-related Orphan Receptor gamma (RORg) (AID 2283011; active = hit-call score of the fitted dose curve at least 0.9, where 1 is the maximum). In a few lines:
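Readout: reporter transcript induction (RT-PCR, fluorescent primer extension, capillary electrophoresis) after 24 h compound exposure of transiently transfected HepG2 cells carrying a RORg-Gal4 chimera and GAL4-UAS reporters; DMSO served as baseline, with increasing signal fitted.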

In assay [17] the target is human Peroxisome Proliferator-activated Receptor delta (PPARd), PPARD (gene 5467) (UniProt Q03181). Put plainly: ATG_PPARd_TRANS: Attagene TRANS-FACTORIAL HepG2 Assay for human Peroxisome Proliferator-activated Receptor delta (PPARd) (AID 2283002; active = hit-call score of the fitted dose curve at least 0.9, where 1 is the maximum). An outline of the steps:
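Measured quantity: GAL4-UAS reporter transcript induction in HepG2 after 24 h chemical dosing, with NR-Gal4 chimeras supplied by transient transfection. Detection by RT-PCR and capillary electrophoresis; upward fit against DMSO.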

Assay [18] has as its target human Retinoic Acid Receptor beta (RARb), RARB (gene 5915) (UniProt P10826). Description: ATG_RARb_TRANS: Attagene TRANS-FACTORIAL HepG2 Assay for human Retinoic Acid Receptor beta (AID 2283004; active = hit-call score of the fitted dose curve at least 0.9, where 1 is the maximum). An outline of the steps:
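HepG2 cells transiently transfected with multiplexed GAL4-UAS reporter units expressing chimeric NR–Gal4 fusions; 24 h compound exposure. Reporter mRNA quantified by RT-PCR, 6-FAM labelling, HpaI digestion and capillary electrophoresis; gain-of-signal fitted against DMSO baseline.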

Assay [19] concerns the target Retinoic acid receptor alpha (Homo sapiens) (UniProt P10276). Description: ATG_RARa_TRANS: Attagene TRANS-FACTORIAL HepG2 Assay for human Retinoic Acid Receptor alpha (RARa) (AID 2283005; active = hit-call score of the fitted dose curve at least 0.9, where 1 is the maximum). In a few lines: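 HepG2 cells transiently transfected with multiple reporter units expressing chimeric RARα-GAL4 fusion, with GAL4-UAS-driven reporters. After 24 h compound exposure, reporter mRNA induction quantified by RT-PCR and capillary electrophoresis with fluorescent labeling; gain-of-signal fitted relative to DMSO control.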

Assay [20] addresses human RAR-related Orphan Receptor beta (RORb), RORB (gene 6096) (UniProt Q92753). Description: ATG_RORb_TRANS: Attagene TRANS-FACTORIAL HepG2 Assay for human RAR-related Orphan Receptor beta (RORb) (AID 2283010; active = hit-call score of the fitted dose curve at least 0.9, where 1 is the maximum). An outline of the steps:
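Read-out is reporter mRNA induction, quantified by RT-PCR with fluorescent capillary electrophoresis, 24 h post-dose in transiently transfected HepG2 expressing exogenous NR-Gal4 chimera. Activity fitted upward versus DMSO.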

The structures appear in SMILES notation. Records with an inconclusive call do not appear. Calls of active or inactive are those of the source. The calls were made as follows, unless noted: active = hit-call score of the fitted dose curve at least 0.9, where 1 is the maximum; inactive = score below 0.9.

Chain of Retinoic acid receptor RXR-alpha (Homo sapiens) (P19793 whole entry, looked up, the tested form may be a part): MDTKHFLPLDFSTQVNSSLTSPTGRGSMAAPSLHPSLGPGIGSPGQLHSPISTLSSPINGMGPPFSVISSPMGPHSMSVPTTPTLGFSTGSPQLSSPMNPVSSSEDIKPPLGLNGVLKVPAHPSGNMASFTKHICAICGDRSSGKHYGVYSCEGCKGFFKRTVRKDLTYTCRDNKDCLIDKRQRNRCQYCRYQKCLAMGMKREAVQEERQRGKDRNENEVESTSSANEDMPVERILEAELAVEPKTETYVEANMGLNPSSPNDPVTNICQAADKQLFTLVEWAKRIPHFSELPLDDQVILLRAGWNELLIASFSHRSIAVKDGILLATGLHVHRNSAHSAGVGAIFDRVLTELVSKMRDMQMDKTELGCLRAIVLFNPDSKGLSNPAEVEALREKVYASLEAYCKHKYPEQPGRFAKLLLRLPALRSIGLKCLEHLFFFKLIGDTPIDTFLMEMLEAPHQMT
Chain of human Peroxisome Proliferator-activated Receptor delta (PPARd), PPARD (gene 5467) (Q03181 whole entry, looked up, the tested form may be a part): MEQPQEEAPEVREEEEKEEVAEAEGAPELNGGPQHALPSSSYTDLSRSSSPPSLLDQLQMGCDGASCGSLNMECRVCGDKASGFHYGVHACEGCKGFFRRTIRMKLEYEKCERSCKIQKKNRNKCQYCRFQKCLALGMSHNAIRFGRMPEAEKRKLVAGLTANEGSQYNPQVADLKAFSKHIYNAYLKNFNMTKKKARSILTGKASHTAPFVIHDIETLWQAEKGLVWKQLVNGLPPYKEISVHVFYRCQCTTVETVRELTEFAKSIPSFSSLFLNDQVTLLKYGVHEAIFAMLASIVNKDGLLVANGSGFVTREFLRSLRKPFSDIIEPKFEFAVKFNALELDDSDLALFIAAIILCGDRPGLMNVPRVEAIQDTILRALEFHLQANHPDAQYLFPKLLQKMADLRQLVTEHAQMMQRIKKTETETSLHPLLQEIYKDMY
Chain of Cellular tumor antigen p53 (Homo sapiens) (P04637 whole entry, looked up, the tested form may be a part): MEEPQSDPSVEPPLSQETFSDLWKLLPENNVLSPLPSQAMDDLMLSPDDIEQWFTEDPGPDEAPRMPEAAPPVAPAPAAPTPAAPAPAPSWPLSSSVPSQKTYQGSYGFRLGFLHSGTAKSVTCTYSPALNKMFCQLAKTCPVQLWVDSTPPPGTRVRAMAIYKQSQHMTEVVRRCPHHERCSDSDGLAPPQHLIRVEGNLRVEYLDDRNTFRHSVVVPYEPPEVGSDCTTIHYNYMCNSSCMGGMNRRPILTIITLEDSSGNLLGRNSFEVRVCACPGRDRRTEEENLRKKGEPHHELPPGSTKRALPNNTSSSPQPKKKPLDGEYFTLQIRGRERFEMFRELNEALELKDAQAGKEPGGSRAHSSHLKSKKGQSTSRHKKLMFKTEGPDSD
Chain of Retinoic acid receptor alpha (Homo sapiens) (P10276 whole entry, looked up, the tested form may be a part): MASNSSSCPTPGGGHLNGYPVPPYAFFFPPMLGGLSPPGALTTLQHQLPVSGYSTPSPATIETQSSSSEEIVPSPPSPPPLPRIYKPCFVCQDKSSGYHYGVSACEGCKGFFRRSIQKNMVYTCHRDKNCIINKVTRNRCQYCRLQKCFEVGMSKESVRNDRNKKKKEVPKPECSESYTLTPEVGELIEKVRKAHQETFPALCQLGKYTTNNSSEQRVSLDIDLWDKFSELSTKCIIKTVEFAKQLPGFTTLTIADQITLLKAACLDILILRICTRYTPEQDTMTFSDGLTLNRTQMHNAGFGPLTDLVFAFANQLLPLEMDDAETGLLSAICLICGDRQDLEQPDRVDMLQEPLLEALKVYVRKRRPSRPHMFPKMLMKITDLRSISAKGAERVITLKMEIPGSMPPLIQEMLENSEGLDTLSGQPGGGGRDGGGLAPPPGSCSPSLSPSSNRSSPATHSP
Chain of human Retinoic Acid Receptor beta (RARb), RARB (gene 5915) (P10826 whole entry, looked up, the tested form may be a part): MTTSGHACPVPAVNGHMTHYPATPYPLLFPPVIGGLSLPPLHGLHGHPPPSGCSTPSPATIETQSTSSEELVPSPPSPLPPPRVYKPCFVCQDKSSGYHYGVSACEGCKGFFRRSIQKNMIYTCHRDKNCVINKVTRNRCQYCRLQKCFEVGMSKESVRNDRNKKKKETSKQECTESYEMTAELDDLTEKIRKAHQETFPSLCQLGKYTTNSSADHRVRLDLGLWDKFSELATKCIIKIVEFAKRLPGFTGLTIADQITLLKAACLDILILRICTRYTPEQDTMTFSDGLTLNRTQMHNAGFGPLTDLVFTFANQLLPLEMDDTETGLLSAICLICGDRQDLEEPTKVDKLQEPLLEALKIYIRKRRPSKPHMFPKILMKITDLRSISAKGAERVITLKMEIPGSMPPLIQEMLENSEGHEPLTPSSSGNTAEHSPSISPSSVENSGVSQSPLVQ
Chain of Myc proto-oncogene protein (Homo sapiens) (P01106 whole entry, looked up): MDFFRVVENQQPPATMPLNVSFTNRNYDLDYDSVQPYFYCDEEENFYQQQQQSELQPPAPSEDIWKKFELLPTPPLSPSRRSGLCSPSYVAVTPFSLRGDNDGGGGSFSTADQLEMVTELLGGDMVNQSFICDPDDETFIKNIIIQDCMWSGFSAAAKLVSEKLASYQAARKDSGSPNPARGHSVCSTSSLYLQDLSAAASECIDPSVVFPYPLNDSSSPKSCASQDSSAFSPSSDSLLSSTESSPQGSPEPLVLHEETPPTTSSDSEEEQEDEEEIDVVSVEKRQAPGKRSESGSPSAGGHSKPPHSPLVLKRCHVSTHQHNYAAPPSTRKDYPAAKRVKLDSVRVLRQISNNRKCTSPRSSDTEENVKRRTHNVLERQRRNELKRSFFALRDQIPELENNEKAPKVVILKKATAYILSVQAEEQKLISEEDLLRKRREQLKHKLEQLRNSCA
Chain of Nuclear receptor subfamily 1 group I member 2 (Homo sapiens) (O75469 whole entry, looked up, the tested form may be a part): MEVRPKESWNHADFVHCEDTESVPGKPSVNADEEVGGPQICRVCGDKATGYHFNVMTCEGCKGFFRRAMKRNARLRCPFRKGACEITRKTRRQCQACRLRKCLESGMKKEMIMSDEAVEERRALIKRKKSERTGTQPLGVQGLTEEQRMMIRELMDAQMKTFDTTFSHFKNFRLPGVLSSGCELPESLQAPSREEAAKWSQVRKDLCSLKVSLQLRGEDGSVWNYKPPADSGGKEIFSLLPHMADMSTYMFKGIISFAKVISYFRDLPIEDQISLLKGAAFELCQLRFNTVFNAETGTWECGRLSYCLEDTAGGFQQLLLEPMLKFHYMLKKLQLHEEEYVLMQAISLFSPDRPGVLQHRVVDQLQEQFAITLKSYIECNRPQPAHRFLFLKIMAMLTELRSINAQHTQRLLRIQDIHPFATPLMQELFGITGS
Chain of human RAR-related Orphan Receptor gamma (RORg), RORC (gene 6097) (P51449 whole entry, looked up, the tested form may be a part): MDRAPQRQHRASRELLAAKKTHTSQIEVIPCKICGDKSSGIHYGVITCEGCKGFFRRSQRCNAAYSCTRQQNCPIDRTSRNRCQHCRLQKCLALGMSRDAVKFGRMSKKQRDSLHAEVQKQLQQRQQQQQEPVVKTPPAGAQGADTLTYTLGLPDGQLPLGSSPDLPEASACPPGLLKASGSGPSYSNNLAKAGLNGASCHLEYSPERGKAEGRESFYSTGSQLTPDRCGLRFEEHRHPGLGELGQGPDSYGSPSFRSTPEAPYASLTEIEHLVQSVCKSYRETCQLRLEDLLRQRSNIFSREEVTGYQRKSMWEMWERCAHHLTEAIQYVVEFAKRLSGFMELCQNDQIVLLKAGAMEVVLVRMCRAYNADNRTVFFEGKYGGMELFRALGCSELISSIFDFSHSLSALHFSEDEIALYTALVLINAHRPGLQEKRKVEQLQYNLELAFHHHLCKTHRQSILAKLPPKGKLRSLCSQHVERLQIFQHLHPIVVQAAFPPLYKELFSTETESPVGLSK

`OC(Cn1cncn1)(Cn1cncn1)c1ccc(F)cc1F`: the result in assay [1], in [2], in assay [3], in [4], in [5] and in assay [6] was inactive. Moreover, the outcome in assay [7], in [8], in [9], in assay [10], in assay [11] and in assay [12] was inactive.

As to `CC(=O)c1ccccc1`, the molecule was classed as inactive in [1], in assay [2], in assay [3], in assay [4], in [5] and in [6]. Besides, the outcome in [8], in [9], in assay [13], in assay [10], in assay [11] and in [14] was inactive. In [15], the result was inactive.

The AC50 is the midpoint of the concentration-response curve, whichever way the signal moves. Take `NC(=O)NN=Cc1ccc([N+](=O)[O-])o1`: the result in [1], in assay [2], in assay [4], in [5], in assay [6] and in [8] was inactive. Besides, the outcome in [9], in assay [10], in assay [11], in [14] and in assay [16] was inactive. For the same molecule, the half-maximal activity concentration (AC50) in [3] was 27800 nM (active).

As for `C[Si](C)(C)C(F)(F)C(F)(F)C(F)(F)F`, the outcome in [1], in assay [2], in assay [3], in [4], in assay [5] and in [6] was inactive. Further, the outcome in assay [8], in assay [9], in assay [13], in [17], in [10] and in assay [18] was inactive. Moreover, the call in assay [19], in [11], in assay [14], in [12], in assay [20] and in [16] was inactive. In addition, the call in assay [15] was inactive.

For `FC(F)(F)COC(OCC(F)(F)F)OCC(F)(F)F`, the call in assay [1], in [2], in assay [3], in [4], in assay [5] and in [6] was inactive. Further, the outcome in assay [8], in [9], in [17], in [10], in [18] and in [19] was inactive. Further, the outcome in assay [11], in [14], in [12], in assay [20], in [16] and in [15] was inactive.

With `c1ccc2cc3ccccc3cc2c1`, the molecule was classed as inactive in assay [1], in assay [2], in [3], in assay [4], in [5] and in assay [8]. Further, the result in assay [9], in [13], in [17], in assay [10], in assay [18] and in assay [11] was inactive. Besides, the outcome in assay [12] and in [15] was inactive. In [6], the concentration at half-maximal activity (AC50) was 2030 nM (active).

On to `CC(C)CCCCCCOC(=O)C1CCCCC1C(=O)OCCCCCCC(C)C` (centres undefined), for which the outcome in [1], in assay [2], in [3], in assay [6], in assay [8] and in [9] was inactive. The molecule was classed as inactive in assay [13], in [10], in assay [18], in assay [11], in [14] and in assay [20]. In addition, in assay [12], the concentration at half-maximal activity (AC50) is 1370 nM (active).

As for `O=C(O)c1ccc2c(c1)nc(C(=O)NC1CCN(C3CC3)CC1)n2Cc1cc(-c2ccc(Cl)s2)on1`, the outcome in [1], in [2], in assay [3], in assay [5], in assay [6] and in assay [7] was inactive. The result in assay [8], in [9], in [13], in [17], in assay [10] and in [11] was inactive. The result in [20] and in assay [16] was inactive. Moreover, the AC50 in [14] is 1030 nM (active).

In the case of `CCCC(CCC)C(=O)O`, the result in [1], in assay [2], in assay [3], in [6], in [8] and in assay [9] was inactive. Moreover, the result in [13], in assay [10], in assay [11], in assay [12], in assay [20] and in [15] was inactive.
